Compound activity (PubChem)
GPT2 inh: Primary qHTS assay for inhibitors of Glutamate pyruvate transaminase 2 (GPT2); Alanine aminotransferase 2 (Homo sapiens), Q8TD30; Recombinant GPT2, coupled pyruvate oxidase/HRP Amplex Red fluorescence; AID 1671188, 2021; Potency, µM (top dose mostly 57.7 µM), hits mostly inhibitors; actives 0.25% (n = 100,000); further: nearly all actives have a fitted effect of over 60% in size
Target sequence (Q8TD30 whole entry, looked up): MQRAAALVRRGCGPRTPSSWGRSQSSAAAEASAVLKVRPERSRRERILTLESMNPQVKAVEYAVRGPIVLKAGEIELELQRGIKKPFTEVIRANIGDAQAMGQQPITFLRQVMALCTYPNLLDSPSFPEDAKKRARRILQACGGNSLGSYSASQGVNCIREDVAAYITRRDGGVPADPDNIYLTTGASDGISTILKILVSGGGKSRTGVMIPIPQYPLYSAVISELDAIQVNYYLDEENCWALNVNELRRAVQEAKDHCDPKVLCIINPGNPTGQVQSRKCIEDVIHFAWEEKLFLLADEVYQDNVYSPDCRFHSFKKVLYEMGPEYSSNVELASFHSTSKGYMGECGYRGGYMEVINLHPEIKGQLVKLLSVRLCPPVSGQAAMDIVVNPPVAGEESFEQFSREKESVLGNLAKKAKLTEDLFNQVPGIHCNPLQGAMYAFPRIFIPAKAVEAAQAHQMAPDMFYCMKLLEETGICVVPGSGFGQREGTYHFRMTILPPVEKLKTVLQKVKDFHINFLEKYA
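Recombinant GPT2 (10ng/uL) with 250uM a-KG and 2mM L-alanine, 30 min at room temperature, in HEPES pH 7.5 buffer. Pyruvate detected by pyruvate oxidase/HRP/Amplex Red fluorescence after 30 min in the dark; AOA (50uM) as positive control.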
HEK293 viab: GF-AFC viability counterscreen for inhibitors of alpha-synuclein gene (SNCA) expression | HEK-293-SNCA-luc viability, GF-AFC fluorescence, 24 h | Potency, µM (highest dose often 57.1 µM), hits mostly cytotoxic | actives 0.12% (n = 150,000); further: nearly all actives have a fitted effect of over 30% in size
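Cytotoxicity counterscreen: after 24 h compound treatment of genome-edited SNCA-luciferase HEK-293 cells, live-cell protease substrate GF-AFC read by fluorescence after 30 min; activity scaled between DMSO (0%) and medium-only (-100%), curves Hill-fitted.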
SNCA expr inh: Primary qHTS assay for inhibitors of alpha-synuclein gene (SNCA) expression | Potency, µM (doses to about 57.2 µM), usual class: inhibitors | HEK-293 SNCA-luciferase knock-in, luminescence, 24 h | actives 0.17% (n = 140,000); further: nearly all actives have a fitted effect of over 45% in size
Of the large screens only hits and unclear results are named; the others gave an inactive call; ! = not active in a repeat. An excerpt weighted towards active compounds, which were near 0.32% of everything screened. The call rests on the fitted dose curve; in most records, active means well fitted curve in the direction sought with a large enough effect; inconclusive means small, poorly fitted or top-dose-only effect, or another doubt; inactive means no such curve, though single readings can be large; an effect the other way counts as inactive or inconclusive.

COc1cc(O)c2c(c1)C1OC1C[C@H](O)[C@H](O)C(=O)C=CC[C@H](C)OC2=O (stereo partly specified)	HEK293 viab inconclusive
O=C(Nc1nc2ccc(F)cc2s1)c1nc(S(=O)(=O)Cc2ccccc2)ncc1Cl	HEK293 viab 31.6µM, SNCA expr inh inconclusive (no result: GPT2 inh)
Cc1cc(C)c(NC(=O)Cn2c(=O)n(Cc3ccc(C(=O)NCc4ccco4)cc3)c(=O)c3sccc32)c(C)c1	HEK293 viab inconclusive, SNCA expr inh 25.1µM (no result: GPT2 inh)
COc1ccc(OCC2CC3(CCCCC3)CN2C(=O)Cc2cccc(F)c2)cc1 (stereo unspecified)	none
Cc1ccc(C(=O)Nc2cc3cc(Cl)ccc3oc2=O)cc1	none (no result: GPT2 inh)
Cc1ccsc1CN1CCC(n2c(C)cnc2-c2ccncc2)C1 (stereo unspecified)	none
Cc1cccc(CS(=O)(=O)c2ncc(Cl)c(C(=O)Nc3nc4ccc(F)cc4s3)n2)c1	SNCA expr inh inconclusive (no result: GPT2 inh)
O=C(c1nnc(COc2ccc(F)cc2)n1-c1ccccc1)N1CCC[C@@H]1C(c1ccccc1)c1ccccc1	HEK293 viab inconclusive, SNCA expr inh inconclusive
O=C(Nc1cc2ccc(O)cc2oc1=O)c1ccc(F)cc1	SNCA expr inh 2µM (no result: GPT2 inh)
CCNC(=O)c1cccc2c1CCN2C(=O)Nc1ccc(C)cc1	SNCA expr inh inconclusive
Cc1ccc(-c2cc(C(=O)NCC(F)F)c3cnn(C)c3n2)c(C)c1	GPT2 inh inconclusive
COc1cc(O)cc(/C=C/c2cccc(O)c2)c1	none (no result: SNCA expr inh)
C=Cc1ccc(Cn2c(C(=O)O)c(CNCCc3ccccc3)c3ccc(C)cc32)cc1	HEK293 viab 28.2µM, SNCA expr inh inconclusive (no result: GPT2 inh)
COc1ccccc1N1CCN(S(=O)(=O)c2c(C)sc3ncn(CC(=O)Nc4ccccc4F)c(=O)c23)CC1	SNCA expr inh 2.51µM (no result: GPT2 inh)
COc1ccc(NC(=O)N2CCc3c(C(=O)Nc4ccc5c(c4)OCO5)cccc32)cc1	SNCA expr inh 7.94µM
O=C(NCc1cccc(Cl)c1)c1ccc2nnc(C3CCCC3)n2c1	none
COc1ccccc1N1CCN(S(=O)(=O)c2c(C)sc3ncn(CC(=O)Nc4ccc(C(F)(F)F)cc4)c(=O)c23)CC1	none (no result: GPT2 inh)
CCN1CCN(CCNC(=O)c2cccc3c2CCN3C(=O)Nc2ccc(C)cc2)CC1	SNCA expr inh 12.6µM
C=CC(=O)Nc1cccc(Oc2nc(Nc3ccc(N4CCN(C)CC4)cc3)ncc2Cl)c1	HEK293 viab 2.99µM!
CN(C)CCNC(=O)c1ccc2c(c1)C1(CCN(CC3CC3)C1)CN2Cc1ccccc1 (stereo unspecified)	SNCA expr inh inconclusive
CN1CCCCCC(O)c2cc(C(=O)N3CCN(Cc4ccccc4)CC3)ccc21 (stereo unspecified)	none
COc1ccc(NC(=O)N2CCc3c(C(=O)NCc4ccncc4)cccc32)cc1	SNCA expr inh inconclusive
OCC1CCCN(c2ccc(-c3nc(-c4cccc(C(F)(F)F)c4)no3)cn2)C1 (stereo unspecified)	none
Cc1ccc2c(CNCCc3ccc(Cl)cc3)c(C(=O)O)n(Cc3ccc(F)cc3)c2c1	none (no result: GPT2 inh)
O=C(NC1CCCC1)C1CCCN(Cc2cccc(-c3ccc(F)cc3F)c2)C1 (stereo unspecified)	none
COc1cccc(NC(=O)Nc2ccc3nc(N4CCN(C)CC4)cc(C)c3c2)c1	none (no result: GPT2 inh)
COc1ccc(NC(=O)c2cccc3c2CCN3C(=O)Nc2ccc(F)cc2)cc1	none
CN(C)Cc1nnc(C2CC(NC(=O)c3ccc4c(c3)CCO4)C2)n1C (stereo unspecified)	none
C=C1/C(=C/C=C2\CCC[C@]3(C)[C@@H]([C@H](C)/C=C/C(=O)C4CC4)CC[C@@H]23)C[C@@H](O)C[C@@H]1O	HEK293 viab 23.8µM (no result: SNCA expr inh)
O=C(Cc1ccc(N(Cc2cccc(F)c2)C(=O)c2ccco2)cc1)Nc1ccccc1	SNCA expr inh inconclusive
CC(Cn1cccn1)Nc1ccc(-c2nc(COc3ccccc3)no2)cn1 (stereo unspecified)	GPT2 inh inconclusive
Cc1ccc(-c2ccccc2CN)cc1Cl	none
COc1cc2ncnc(Nc3ccc(F)c(Cl)c3)c2cc1NC(=O)/C=C/CN1CCCCC1	HEK293 viab 23.8µM (no result: SNCA expr inh)
COc1cc2ncnc(Nc3ccc(F)c(Cl)c3)c2cc1O	none (no result: SNCA expr inh)
Cc1[nH]nc2c1C(c1ccc(Cl)cc1)C(C#N)=C(N)O2 (stereo unspecified)	GPT2 inh inconclusive
Fc1ccc(-n2ncc3c(N4CCCCCC4)ncnc32)cc1	none (no result: GPT2 inh)
COCCC1(NC(=O)c2ccccc2)CCN(Cc2ccc3[nH]ccc3c2)CC1	none
CN(Cc1ccccc1)Cc1cn([C@H]2CO[C@H]3[C@@H]2OC[C@@H]3NS(=O)(=O)c2cccc3cccnc23)nn1	GPT2 inh 4.47µM
COc1ccccc1Nc1ccnc(N2CCC(NC(=O)c3ccc(Cl)cc3)CC2)n1	none
O=C(NC1CCN(Cc2cccc(-c3cccs3)c2)CC1)c1ccccc1Cl	none
COc1cc(O)c2c(c1)C1OC1C[C@H](O)[C@H](O)C(=O)/C=C\C[C@H](C)OC2=O (stereo partly specified)	HEK293 viab 11.9µM (no result: SNCA expr inh)
CC1CCN(C(=O)C[C@@H]2c3nc(NC(=O)c4ccc(F)cc4)sc3C[C@@H]3[C@](C)(CO)[C@H](O)CC[C@]32C)CC1	none
COc1ccc(-c2cc(C(=O)NC3CCNCC3)c3c(C)nn(-c4ccccc4)c3n2)cc1	HEK293 viab inconclusive, SNCA expr inh inconclusive
Cc1nn(C)c2c1C(c1ccc(C(F)(F)F)cc1)C(C#N)=C(N)O2 (stereo unspecified)	GPT2 inh 15.3µM!
C=C1/C(=C/C=C2\CCC[C@]3(C)[C@@H]([C@H](C)/C=C/[C@@H](C)C(C)C)CC[C@@H]23)C[C@@H](O)C[C@@H]1O	none (no result: SNCA expr inh)
COc1ccccc1CN1Cc2cc(NC(=O)c3ccc4c(c3)OCO4)ccc2OC(C)C1=O (stereo unspecified)	none
CN(Cc1ccccc1)Cc1cn([C@H]2CO[C@H]3[C@@H]2OC[C@@H]3NS(=O)(=O)Cc2ccccc2)nn1	none
COc1cc(NC(=O)Nc2cccc(-c3ccc(N4CCOCC4)nn3)c2)cc(OC)c1	HEK293 viab inconclusive, SNCA expr inh inconclusive
Cc1ccc(-n2ncc3c(N4CCCCCC4)ncnc32)cc1	SNCA expr inh 2.24µM (no result: GPT2 inh)
Cc1cccc(C)c1NC(=O)Cn1c(=O)n(Cc2ccc(C(=O)NCc3ccco3)cc2)c(=O)c2sccc21	SNCA expr inh inconclusive (no result: GPT2 inh)
CCCC(=O)N1Cc2ccccc2CC2(CCCN(C)C2)C1 (stereo unspecified)	none
O=C(Nc1cc2cc[nH]c2cn1)c1ccccc1	HEK293 viab inconclusive, SNCA expr inh 1.52µM
O=C(NCC1CCCCC1)c1nc2sccn2c1-c1ccc(C(F)(F)F)cc1	SNCA expr inh inconclusive
COc1ccc(NC(=O)N2CCc3c(C(=O)NCCCN(C)C)cccc32)cc1	SNCA expr inh inconclusive
CCCNC(=O)c1cccc2c1CCN2C(=O)Nc1ccc(OC)cc1	SNCA expr inh 28.2µM
CN(C)Cc1nnc(C2CC(NC(=O)c3ccc4scnc4c3)C2)n1C (stereo unspecified)	GPT2 inh 5.62µM!, HEK293 viab inconclusive, SNCA expr inh inconclusive
COc1ccc(NC(=O)N2CCc3c(C(=O)NCCCN4CCCC4=O)cccc32)cc1	SNCA expr inh 10µM
